# Screening results from PubChem.
# G9a inh-1 = blocks human histone lysine methyltransferase G9a. G9a H3K9 monomethylation, AlphaScreen, 2 h. Potency, µM (highest dose often 102 µM), without a hit: at the highest dose activity, negative = inhibition, usual class: inhibitors. 8.8% of 350,000 active. AID 504332; further: potency means the concentration at half of the fitted maximal effect; on the % scale 0 is the no-effect control and ±100 the full control effect; nearly all actives have a fitted effect of over 75% in size
# Target sequence (Q96KQ7 913-1193 limits assumed): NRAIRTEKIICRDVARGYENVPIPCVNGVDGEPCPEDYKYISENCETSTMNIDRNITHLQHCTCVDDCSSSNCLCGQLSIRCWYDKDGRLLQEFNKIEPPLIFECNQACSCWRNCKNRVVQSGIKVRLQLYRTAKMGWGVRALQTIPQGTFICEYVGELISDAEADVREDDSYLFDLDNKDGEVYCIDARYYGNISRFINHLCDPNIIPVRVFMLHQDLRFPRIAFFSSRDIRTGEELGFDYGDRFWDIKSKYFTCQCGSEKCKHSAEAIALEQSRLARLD
#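 Step 1: enzyme (final 20 nM) with compound, 15 min RT. Step 2: substrate peptide 500 nM and SAM 20 uM, 2 h RT. Step 3: anti-H3K9me1 antibody and AlphaScreen beads, 10 min, then plate read.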
# HP1b chromo inh = inhibitors of HP1-beta chromodomain binding to methylated histone tails; Potency, µM (titrated, usually from 114 µM), for the others: at the top dose activity change, negative = inhibition, actives largely listed as inhibitors; 0.56% of 390,000 active; P83916; AlphaScreen HP1-beta / biotin-H3K9me3 peptide binding; further: potency means the concentration at half of the fitted maximal effect; nearly all actives have a fitted effect of over 70% in size
# Target sequence (P83916 whole entry, looked up): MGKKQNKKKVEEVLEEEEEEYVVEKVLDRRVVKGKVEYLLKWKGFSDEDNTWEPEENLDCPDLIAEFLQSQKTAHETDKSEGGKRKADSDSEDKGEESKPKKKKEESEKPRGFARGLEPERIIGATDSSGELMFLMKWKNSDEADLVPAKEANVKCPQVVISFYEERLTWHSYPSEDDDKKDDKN
#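 AlphaScreen: HP1-beta (50 nM) preformed 30 min with biotin-H3(1-18)K9me3 peptide (50 nM) in PBS pH 7.4, 0.01% Tween-20. Compound added for 30 min at RT, then streptavidin donor/nickel chelate acceptor beads (10 ug/mL) for 30 min.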
# BAZ2B inh = blocks human BAZ2B. Q9UIF8. AlphaScreen BAZ2B-H3K14Ac peptide displacement. Potency, µM (highest dose often 114 µM), without a hit: at the top dose activity change, negative = inhibition, actives largely listed as inhibitors. 4.4% of 360,000 active. AID 504333; further: potency means the concentration at half of the fitted maximal effect; on the % scale 0 is the no-effect control and ±100 the full control effect; nearly all actives have a fitted effect of over 60% in size
#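 AlphaScreen displacement: compounds (up to 110uM) incubated 30 min at room temperature with a preformed 50 nM BAZ2B/50 nM biotinylated H3K14Ac peptide complex in PBS pH 7.4 with Tween-20. Donor and acceptor beads at 10 ug/mL final added, 20 min light-protected before reading.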
# JMJD2A Tudor inh = blocks the human JMJD2A Tudor domain; Potency, µM (doses to about 114 µM), for inactives: at the top dose activity change, negative = inhibition, actives largely listed as inhibitors; O75164; 4.4% of 390,000 active; AID 504339; AlphaScreen JMJD2A-Tudor / H3K4me3 peptide binding; further: potency means the concentration at half of the fitted maximal effect; on the % scale 0 is the no-effect control and ±100 the full control effect; nearly all actives have a fitted effect of over 50% in size
# CtBP-E1A blk = inhibitors of CtBP/E1A interaction. AlphaScreen GST-E1A/His-CtBP binding, 1536-well; active compounds read low. 0.49% of 340,000 active. activity change, % (test concentration not listed); in the data active means activity change below about -65%; inconclusive means mostly about -30% to -63%; further: on the % scale 0 is the no-effect control and ±100 the full control effect
#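 Homogeneous bead-based format: GST-tagged E1A captured on glutathione donor beads, His-tagged CtBP on nickel acceptor beads; compounds precede bead addition by 2 h at 37 °C.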
# Six1-Eya2 inh = blocks human Six1 binding to Eya2. AID 651725. 0.56% of 360,000 active. activity change, % (concentration not given with the values). Q15475+O00167. AlphaScreen GST-Six1/His-Eya2 binding, biochemical; active compounds read low; in the data active means activity change below about -65%; inconclusive means mostly about -30% to -63%; further: on the % scale 0 is the no-effect control and ±100 the full control effect
#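 GST-Six1 + His-Eya2 (5X stock: 250/500 nM); Tris pH 8.0, 300 mM NaCl, 0.05% BSA, 0.02% Tween 20; GSH donor/Ni acceptor beads; 1 h 37 °C dark; AlphaScreen readout.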
# JMJD2E confirm = confirmation of inhibitors of human JMJD2E demethylase. Potency, µM (highest dose often 56.8 µM), inactives show top-dose activity change, negative = inhibition, hits mostly inhibitors. 93% of 140 active. shares compounds with JMJD2A Tudor inh. Recombinant JMJD2E, FDH-coupled NADH fluorescence (FDH is formaldehyde dehydrogenase). AID 2677
# FDH counter = blocks Pseudomonas putida formaldehyde dehydrogenase, flagging JMJD2E artifacts. shares compounds with JMJD2A Tudor inh. FDH enzyme assay, NADH fluorescence kinetic. 10% of 140 active. Potency, µM (top dose mostly 56.7 µM), inactives show top-dose activity, negative = inhibition, actives largely listed as inhibitors. AID 2680
# G9a inh-2 = inhibits human G9a histone lysine methyltransferase, hit confirmation | shares compounds with JMJD2A Tudor inh | G9a H3K9 monomethylation, AlphaScreen, 2 h | Potency, µM, actives largely listed as inhibitors | 89% of 370 active | AID 588344; further: potency means the concentration at half of the fitted maximal effect; nearly all actives have a fitted effect of over 65% in size
# RGS4 inh = inhibits human RGS4, hit validation; shares compounds with JMJD2A Tudor inh; RGS4 GAP activity, Transcreener GDP fluorescence polarization; Potency, µM, most hits filed as inhibitors; 80% of 25 active
# An asterisk follows results filed as active; ? = inconclusive; . = no result shown; [ ] = another dose, or the depositor's remark. Rows were chosen to be rich in hits. Some 10% of all compounds tested hit in one or more screens of this group. Unless noted, the call rests on the fitted dose curve; in most records, active means well fitted curve in the direction sought with a large enough effect; inconclusive means small, poorly fitted or top-dose-only effect, or another doubt; inactive means no such curve, though single readings can be large; an effect the other way counts as inactive or inconclusive.
SMILES,G9a inh-1,HP1b chromo inh,BAZ2B inh,JMJD2A Tudor inh,CtBP-E1A blk,Six1-Eya2 inh,G9a inh-2,others
COc1cc2c(cc1OC)/C(=C/C(=O)N1CCOCC1)NC(C)(C)C2,?,2%,-17%,?,-4,5,.,
CN(C)c1ccc(C=Nc2ccccc2)cc1,23%[59 µM],13%,50%[57.1 µM],-10%,-5,-3,.,
CCN1CCN(CCC2Oc3cc([N+](=O)[O-])ccc3NC2=O)CC1 (stereo not drawn),?,48%,-5%,-7%,-2,-4,.,
Cc1ccc(CNc2ccc(N3CCOCC3)cc2)s1,?,?,45µM*,50µM*,-23,?,10*,
Oc1c(C(Nc2nccs2)c2ccc(C(F)(F)F)cc2)ccc2cccnc12 (stereo not drawn),-6%,10%,10%,45µM*,?,?,.,JMJD2E confirm=22µM*;FDH counter=-26%
COc1ccccc1CN1CCN(C2CCN(C(=O)Nc3ccccc3)CC2)C(=O)C1=O,-3%[12.7 µM],45%,0%,10%,.,.,.,
O=C(CN1CCN(c2ccc(O)cc2)CC1)Nc1ccccc1C(=O)NCCc1ccccc1,?,?,-7%,?,-7,-9,1.3*,
Cc1cc(C)cc(N2C(=O)CC(Sc3ncn[nH]3)C2=O)c1 (stereo not drawn),.,?,-9%,?,2,4,.,JMJD2E confirm=6.3µM*;FDH counter=0.28µM*
O=C(CC[C@H]1O[C@@H](n2cnc3c(NC(=O)c4ccccc4)ncnc32)[C@H](O)[C@@H]1O)NCCc1cc2ccccc2[nH]1,.,.,.,.,-22,14,.,
CCCn1c(CNc2ccccc2O)nc2ccccc21,?,-7%,?,?,?,?,11*,
O=c1[nH]c2cc3c(cc2cc1CN(Cc1cccs1)Cc1nnnn1Cc1ccco1)OCCO3,?,-24%,.,?,-9,-23,.,RGS4 inh=9.5*
O=C(NC1CCCCCC1)C1CCN(C(=O)N2CCOc3ccccc32)CC1,6%[59 µM],39%,2%,-5%,.,.,.,
Cc1ccc(NC(=O)CC2SC3=NCCCN3C2=O)c(C)c1 (stereo not drawn),0.71µM*,4%,2%,20%[11.4 µM],-2,-12,4.5*,
CC(C)C[C@@H](CN)NC(=O)c1nc[nH]c1C(=O)N[C@@H](Cc1ccccc1)C(=O)CNC[C@H](C)NC(=O)c1nc[nH]c1C(=O)N[C@@H](CC(=O)O)C(=O)O,.,63%,.,?,-9,-6,.,
CC(=O)C1=C(O)C(=O)N(CCC(=O)O)C1c1ccccc1[N+](=O)[O-] (stereo not drawn),-24%[59 µM],3%,?,-26%,-3,17,.,
O=C(CSc1nnc(CNC(=O)c2c(F)cccc2Cl)o1)Nc1cccc(F)c1,-27%[59 µM],43%,1%,-5%,.,.,.,
COc1ccccc1-c1nccc(NCc2cnc(C)cn2)n1,.,.,.,.,.,.,.,RGS4 inh=27*
O=C(COc1ccc(Cl)cc1)Nc1nnc(S(=O)(=O)N2CCc3ccccc32)s1,0.89µM*,-9%,?,?,.,.,45*,
CN(C)c1ccc(NC(=O)CN2CCN(S(=O)(=O)c3cc(Cl)ccc3Cl)CC2)cc1,1.4µM*,?,35µM*,?,-22,-26,4.5*,
